Shown are actives, neighbours in structure and some others; about 4.2% of the full set was active somewhere.
NALP1 yeast inh – blocks the NALP1 inflammasome reconstituted in yeast. S. cerevisiae NALP1/ASC/caspase-1 growth, X-gal OD620, 72 h. inhibition, % at 10 µM. 280,000 compounds, 0.61% hits; in the data active means inhibition mostly above about 24%, no sharp cut-off; inactive means mostly below about 32%
PfHsp90 yeast 2 – growth inhibition of yeast expressing Plasmodium Hsp90. 310,000 compounds, 0.32% hits. inhibition, % at 9.4 µM. AID 504621. S. cerevisiae expressing PfHsp90, BacTiter-Glo ATP, 48 h; yeast lacking PDR1 and PDR3 efflux regulators;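 active means every replicate shows inhibition above about 80%, whatever the replicate mean, limit read from the data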;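 further: 0% = DMSO neutral controls and 100% = 20 µM radicicol positive controls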
tim10-1 inh – tim10-1 yeast growth inhibition; S. cerevisiae tim10-1 ts strain growth, BacTiter-Glo, 24 h; inhibition, % at 20 µM; 330,000 compounds, 2.2% hits; AID 463190;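 active means inhibition of at least 40%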;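 further: mutant grown at 25 °C; 0% = DMSO wells with yeast and 100% = wells holding no yeast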
NALP3 yeast inh – NALP3 inhibition in yeast; Yeast reconstituted NLRP3/ASC/caspase-1, beta-gal luminescence, 24 h; 330,000 compounds, 0.39% hits; inhibition, % at 10 µM;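 active means inhibition of 50% or more; inactive means inhibition below 50%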;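 further: plate controls were induced DMSO wells for no effect and uninduced yeast grown without galactose for full effect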
tim23-1 inh – inhibits growth of tim23-1 mutant yeast | S. cerevisiae tim23-1 growth, BacTiter-Glo luminescence, 24 h | inhibition, % at 20 µM | 330,000 compounds, 1.3% hits;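 active means growth inhibition of the mutant yeast at or above 50%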;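 further: temperature-sensitive mutant grown at 25 °C; plate controls were DMSO-treated mutant yeast for no effect and medium wells lacking yeast for full effect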
TIM10 inh – TIM10 yeast growth inhibition; S. cerevisiae TIM10 strain growth, BacTiter-Glo luminescence, 24 h; inhibition, % at 10 µM; 330,000 compounds, 1.4% hits; AID 463195;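 active means inhibition of 40% or more at the single tested concentration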;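 further: wild-type TIM10 isogenic control strain grown at permissive 25 °C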
tim23-1 conf – confirmation of tim23-1 mutant yeast growth inhibitors. shares compounds with tim23-1 inh. inhibition, % at 20 µM. S. cerevisiae tim23-1 growth, BacTiter-Glo luminescence, 24 h. 4,400 compounds, 83% hits;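 active means inhibition above about 39% in either of two replicate wells at 20 µM, limit read from the data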;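 further: temperature-sensitive tim23-1 mutant grown at 25 °C; 0% = DMSO wells with yeast and 100% = medium wells without yeast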
An asterisk follows results filed as active; nt = no result shown.

SMILES	NALP1 yeast inh	PfHsp90 yeast 2	tim10-1 inh	NALP3 yeast inh	tim23-1 inh	TIM10 inh	tim23-1 conf
Cc1ccc(-c2cc(-c3ccc(C)cc3O)[nH]n2)cc1	-32	-12	9	22	41	33	nt
CC1CC(C)CN(C(=O)c2ccc3c(c2NCCO)C(=O)c2ccccc2C3=O)C1 (stereo not given)	-9	-10	39	4	51*	34	53*
COC(=O)C1CC2=C(CCCC2=O)N(Cc2ccccc2)C1=O (stereo not given)	nt	7	nt	nt	nt	nt	nt
CCC(C)Sc1ccc(-c2nc3cc(C)ccn3c2NC2CCCCC2)cc1 (stereo not given)	nt	26	24	16	56*	32	47*
CC(C)(C)CC(=O)NC(=S)Nc1ccccc1C(F)(F)F	9	-5	34	21	51*	36	39
CC(=O)c1ccc(S(=O)(=O)NCCC(=O)OCC(=O)N(Cc2ccccc2)C(C)(C)C)cc1	nt	10	26	2	9	6	nt
C#CCOCCOCCOCCNc1nc(N2CCN(C(=O)CCCCCCCCCCNC(=O)[C@H]([C@@H](C)CC)n3cc(CCCCN=C(N)N)nn3)CC2)nc(N2CCN(C(=O)CCCCCCCCCCNC(=O)[C@H](CCCCN)n3cc(C)nn3)CC2)n1	nt	nt	36	17	58*	12	41*
O=C(NNC(=O)c1ccccc1Cl)c1cccs1	-13	11	-3	-3	3	-6	nt
CN1CCN(c2ccccc2NC(=O)c2ccc(-c3cccc([N+](=O)[O-])c3)o2)CC1	0	-17	nt	nt	nt	nt	nt
N/C(=N\OC(=O)COc1ccc(Cl)cc1Br)c1ccncc1	20	4	nt	nt	nt	nt	nt
C(=C\c1ccccc1)/C=N/Nc1nc2ccccc2[nH]1	37	5	15	18	51*	19	48*
O=C(COc1ccccc1)OCc1csc(Nc2ccccc2)n1	33	-4	16	-9	29	15	nt
CC(=O)c1cc(C)c(OC(=O)c2ccccc2)c(C)c1	nt	-5	nt	nt	nt	nt	nt
O=C(Nc1ccccc1)C1=C[C@H](c2ccccc2)C[C@H](OCCCCO)O1	nt	17	20	13	17	-16	nt
O=C(COc1cc2oc(=O)c3c(c2cc1Cl)CCC3)NCc1ccncc1	16	-34	20	8	10	6	nt
COc1c(Br)cc(/C=N/n2c(-c3ccccc3)n[nH]c2=S)c(O)c1Br	-10	-1	26	16	62*	37	60*
O=C(Nc1ccc(Br)cc1)Nn1cnnc1	17	4	9	18	14	14	nt
COc1cccc2c1C(=O)C=C(C)C2=O	96*	18	27	13	50*	30	47*
CCOc1cc2c3c(c1)C(C)CC(C)(C)N3C(=O)C2=O (stereo not given)	2	-7	27	28	50*	30	55*
COc1ccc(C(C[N+](=O)[O-])c2c(C)cc3ccccn23)cc1 (stereo not given)	-2	-9	30	14	47	9	nt
CC(C)c1ccc2nc(NC(=O)C3CC3)sc2c1	21	-50	26	-21	51*	37	52*
O=C(NC(=S)N1CCCc2ccccc21)c1ccco1	4	-9	11	22	7	21	nt
O=S(=O)(Cc1ccccc1)C(CCCc1ccccc1)S(=O)(=O)Cc1ccccc1	nt	5	nt	nt	nt	nt	nt
Cc1ccccc1CSCC(=O)Nc1ccccc1Br	13	10	5	40	27	-17	nt
CCc1ccccc1NC(=O)C1CCN(C(=O)N2CCOc3ccccc32)CC1	0	4	12	7	13	4	nt
SMILES	NALP1 yeast inh	PfHsp90 yeast 2	tim10-1 inh	NALP3 yeast inh	tim23-1 inh	TIM10 inh	tim23-1 conf
COC(=O)c1cccc(NC(=O)c2ccc(OC)c(Cl)c2)c1	0	nt	11	26	57*	15	48*
Cc1ccc(S(=O)(=O)N(CCC(=O)NCc2ccc(S(N)(=O)=O)cc2)c2ccccc2)cc1	nt	nt	-7	13	4	-4	nt
Cc1ccc(NC(=O)/C(C#N)=C/c2ccccc2C(F)(F)F)cc1	33	-18	34	5	13	30	nt
CCOC(=O)[C@@H]1[C@H]2COc3cc(OC)ccc3[C@H]2N2C(=O)N(c3ccc(OC)cc3)C(=O)[C@]12C	nt	7	11	14	17	9	nt
Cc1cc(C(=O)c2ccccc2)c(NC(=O)CCl)s1	24	-5	31	-15	55*	40	38
Cc1ccc(C(=O)NC(=S)N(C)C2CCCCC2)cc1Br	6	nt	25	38	8	19	nt
Nc1n[nH]c(C2CC2)c1N=Nc1ccc(Cl)c(Cl)c1	nt	nt	35	30	69*	39	9
COc1ccc(/C=C/C(=O)OCC(=O)c2c(C)[nH]c3ccccc23)cc1OC	25	-19	11	14	11	7	nt
COc1cccc(NC(=O)C(=O)N/N=C(\C)CC(=O)Nc2ccc(NC(C)=O)cc2)c1	-4	7	-4	21	-2	16	nt
Cc1sc(NC(=O)c2ccco2)nc1-c1ccccc1	57	25	35	30	56*	31	72*
CCn1c(/C=C2\C(=O)N(C(C)C)c3ccccc32)nc2ccccc2c1=O	3	-12	31	13	56*	39	42*
Cc1ccc(O)c(CNc2cnc3ccccc3c2)c1	12	-12	-6	35	57*	3	42*
C=CCNC(=O)c1ccc2c3n(nc2c1)-c1ccc(Cl)cc1CO3	nt	12	30	16	59*	23	50*
O=C(NCc1csc(-c2cccs2)n1)Nc1cccc(Cl)c1	20	-1	24	26	53*	37	64*
CCn1c(-c2ccccc2)c[nH]c1=S	-6	6	1	16	-10	-1	nt
Cc1ccc(-c2csc3ncnc(N4CCN(C(=O)c5ccco5)CC4)c23)cc1	nt	12	29	18	51*	31	42*
Cc1csc2c(N3CCN(C(=S)Nc4ccc(C(F)(F)F)cc4)CC3)ncnc12	nt	-5	25	22	55*	26	46*
O=C(Nc1ccc(Br)c(Cl)c1)c1ccco1	-2	-7	28	12	62*	36	72*
Cc1ccc(NS(=O)(=O)c2ccc(C(=O)NCCCN3CCCC3=O)cc2)cc1	nt	2	-7	6	6	3	nt
CC(=O)Nc1ccc(C2CC(c3ccc(Cl)cc3)=NN2c2ccccc2)cc1 (stereo not given)	-7	-8	38	-11	63*	23	42*

High-throughput results deposited in PubChem by several laboratories.
